# Results taken from the supplement of paper PMC3334620.
# In all, about 33,000 sequences were measured (“E-score (-0.5 to 0.5)”: median about -0.0059, highest 2% from about 0.26 on). Many of the other results were omitted from the sample, so the highest values are more common in it than they were.
# Target: T1, Cin5 (UniProt P40917)
# T1 sequence: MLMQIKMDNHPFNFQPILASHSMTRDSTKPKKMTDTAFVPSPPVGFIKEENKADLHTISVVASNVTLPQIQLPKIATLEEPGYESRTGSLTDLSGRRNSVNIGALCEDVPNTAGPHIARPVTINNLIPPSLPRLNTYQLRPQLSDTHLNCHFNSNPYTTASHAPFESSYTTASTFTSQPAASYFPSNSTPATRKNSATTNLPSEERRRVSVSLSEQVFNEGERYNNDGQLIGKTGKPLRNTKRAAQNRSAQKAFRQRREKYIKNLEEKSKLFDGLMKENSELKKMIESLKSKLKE
# Assay: PBM E-score (8-mer binding enrichment) (E-score (-0.5 to 0.5)); higher = stronger / more preferred TF binding
# Details: protein concentration: 100 nM; construct: GST-full length
# Protocol: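 Universal 'all 10-mer' protein binding microarrays (Agilent AMADID 015681) probed with GST-tagged S. cerevisiae TFs (full-length or DBD) made by in vitro transcription/translation (PURExpress), about 100-200 nM. Bound TF was detected with fluorescent anti-GST. Each ungapped 8-mer (which stands for itself and its reverse complement) is scored by the PBM enrichment score (E-score), a modified Wilcoxon-Mann-Whitney statistic from -0.5 to +0.5, computed with the Universal PBM Analysis Suite. Scale: above 0.35 generally sequence-specific binding.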
row,Sequence,PBM E-score
1,CAGATCGG,-0.0356
2,CTAGTGTC,-0.0545
3,AAAGATAT,0.3
4,ACTGGGAT,0.0399
5,GCGTGGAA,0.106
6,ATCATAAA,0.131
7,CATAATCG,0.324
8,AGGAACGA,-0.244
9,GTGAGGAA,-0.138
10,GACGCTTA,-0.059
11,AAACATAG,-0.0763
12,CTCAGGTA,0.0217
13,ACTAATTC,0.204
14,ATATACTC,0.209
15,CCCAGAAG,-0.167
16,AAAAGCTT,-0.127
17,ATAGACGC,0.122
18,ACAATACC,0.278
19,CATTTTAG,0.137
20,GTTACAAA,0.184
21,AAATAGAC,0.143
22,GAATATAC,0.195
23,ACAACTTC,0.296
24,AGTACATC,0.0156
25,ATAACCAA,0.258

row,Sequence,PBM E-score
1,ATGTACAT,0.205
2,ACTCCCGC,-0.0164
3,ACCAACGC,-0.0288
4,ATCGTAAT,0.385
5,AGGCAGAC,-0.247
6,ACATCAGC,0.0733
7,AACGGGAG,-0.0138
8,CTAATGGC,-0.0137
9,CCAGTTAA,0.134
10,CGTAATCC,0.383
11,AGTAATCC,0.243
12,AGCTTCAG,-0.115
13,ATATATAA,0.335
14,CTTATTAC,0.236
15,AACGTAAA,0.21
16,TCTAGAGA,-0.228
17,AAGTAACA,0.316
18,GCTCTTCA,-0.157
19,CGGGCCTC,0.0182
20,AGATTACA,0.286
21,AATGCAAA,0.275
22,ACCGCGAC,-0.104
23,CACTGGGC,-0.14
24,ACAGCTTA,0.195
25,CTCTTGGC,-0.112

row,Sequence,PBM E-score
1,AACGTAAT,0.421
2,CTTTGTAA,0.115
3,CAGGTACC,-0.324
4,ATATAAAC,0.255
5,CAAATATG,0.117
6,CCCTCGGC,-0.217
7,AGCGCTTA,0.157
8,GATGACAC,0.0142
9,ATATACAC,0.134
10,AGGCATAC,0.0609
11,GAAGAACA,0.215
12,AAGGTTAA,0.0178
13,TCCGCTAA,-0.0291
14,TAATGATA,0.298
15,CTGCCCAG,-0.249
16,ACATGTAG,0.278
17,ACTGTCGG,-0.186
18,ACATAATA,0.364
19,ATAAATCA,0.185
20,CAGTATGC,0.0107
21,GATCTCAA,0.112
22,CTCCCCAA,-0.00166
23,GCATATGA,0.197
24,CGATATTA,0.355
25,ATGGCTGC,-0.0428

row,Sequence,PBM E-score
1,AATAACAC,0.247
2,CATTGCTC,-0.157
3,CTATATTC,0.0546
4,CTAAATTA,0.258
5,ACAACCGT,-0.172
6,CTGTCAGC,0.148
7,GGCAACTA,0.0726
8,CTGGGACC,-0.316
9,GGGCAGGA,-0.00266
10,ATTAGCTA,0.3
11,ATAGATAC,0.224
12,ATATAACC,0.188
13,ATATTAAA,0.35
14,GTGTAGGA,-0.0437
15,CTCCCTTC,-0.312
16,ATTCATTC,0.299
17,AGGCTTAG,0.0724
18,CTAGGAAC,-0.124
19,AGGTTAGC,-0.199
20,AAACATGA,0.131
21,CTAATCGA,0.202
22,CGAGATTA,0.244
23,AGAAACCA,0.123
24,ATAAAGTA,0.264
25,GCTTGAAA,0.0153

row,Sequence,PBM E-score
1,AATACAAA,0.342
2,ATGCTTAA,0.146
3,CGAACAAA,0.272
4,CAAAGTCA,0.107
5,AATGCATA,0.116
6,ATAAGCGG,0.206
7,ACATAACC,0.235
8,ACTAATAC,0.26
9,GAGGCGAC,-0.213
10,ATGACATC,0.248
11,CAGCGTAA,0.0543
12,ATATCTCA,0.277
13,TATATTGA,0.287
14,CAGAACGA,0.0474
15,CGGAACGC,0.0289
16,CTCGATTC,0.119
17,AGGTAAGG,0.0286
18,CCCATATA,0.178
19,ATTGGCGG,-0.0494
20,CCCCGCGA,0.05
21,AAAATGGG,-0.0874
22,TACAATCA,0.152
23,ACTGATAC,-0.00272
24,GAATGAGA,0.115
25,AATCATAT,0.193

row,Sequence,PBM E-score
1,AAATATTA,0.315
2,AGTTCGCA,0.0133
3,ACAATTTC,0.139
4,GAGGGGGA,-0.324
5,GGGTTGAA,-0.0789
6,GCGGTGGA,0.0809
7,TATAAATA,0.283
8,TATGGCCA,0.0804
9,CCACCTCC,-0.266
10,GAGTGCTA,0.0563
11,ATTATCAG,0.119
12,CAATACCA,0.0989
13,TCCAGGAA,-0.0393
14,ACGAAGAA,0.284
15,GTGTAATA,0.193
16,CTAATCAA,0.301
17,CAGTAATC,0.15
18,ACATTAAA,0.152
19,ATCTAATA,0.19
20,ATAGATAA,0.267
21,AAATGTAG,0.101
22,TCAGATAA,0.184
23,CTGCTTCA,-0.153
24,CAACGGAA,0.103
25,AGCTGTTC,-0.0725

row,Sequence,PBM E-score
1,AATTATCT,0.331
2,AGTAAGTA,0.227
3,CATCTCAC,0.0306
4,GAATATCA,0.174
5,CAGGAAGA,-0.0593
6,GTCTAACA,-0.192
7,AAGCAATC,0.165
8,AACATTAC,0.148
9,GATCGTTA,0.0193
10,AATATTGG,0.154
11,ATTAGTCG,0.193
12,GGAGGGGA,-0.0844
13,TTAGTAAA,0.269
14,TACTGAAA,0.267
15,ATCTAATC,0.306
16,ACTAATAT,0.234
17,CCTTCATC,-0.183
18,CAGTAATA,0.254
19,GAACTCAC,-0.014
20,GCATTAAA,0.0586
21,GTAAAGTA,0.305
22,AATCAAAT,0.176
23,AATCAACA,0.348
24,CAAATTAA,0.191
25,CTGCCAAA,-0.065
